From PubChem BioAssay (NCATS) come the findings set out here.

The test system of one assay is CRL-7250. In words: Cytotoxic Profiling of Annotated Libraries Using Quantitative High-Throughput Screening (AID 1296008). For max response: % is set by controls: 0 for no effect and ±100 for the full control effect. Note: nearly all actives have a fitted effect of over 60% in size. Note: potency is the fitted concentration of half-maximal effect. Particulars: Five cell lines viability, CellTiter-Glo ATP luminescence, 48-72 h; max response: hits give low values. Put shortly:
(§1)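 Compounds were pin-transferred onto cells and incubated 48 or 72 hr at 37 degree Celsius, 95% humidity. CellTiter-Glo was added, plates sat 10 min at room temperature, then ATP-coupled luminescence was imaged as the viability read-out.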

In the next assay the test system is HEK293. The assay is described as above. Particulars: Five cell lines viability, CellTiter-Glo ATP luminescence, 48-72 h; max response: hits give low values. In outline:
as §1
On the technique in general: In ATP-based viability assays light output follows the ATP content of the culture.

The test system of assay [1] is HaCat. The assay is described as above. The following applies: Five cell lines viability, CellTiter-Glo ATP luminescence, 48-72 h; max response: hits give low values. In outline:
as §1

The subject of another assay is KB-3-1. The assay is described as above. Particulars: Five cell lines viability, CellTiter-Glo ATP luminescence, 48-72 h; max response: hits give low values. In outline: as §1
The test system of a further assay is NIH3T3. The assay is described as above. Particulars: Five cell lines viability, CellTiter-Glo ATP luminescence, 48-72 h; max response: hits give low values. In outline: as §1
The test system of assay [2] is HACAT. Kind of assay: qHTS assay to identify novel small-molecules to repurpose for Merkel cell carcinoma treatment (AID 1296009). Note: nearly all actives have a fitted effect of over 60% in size. The following applies: MCC and control cell lines, CellTiter-Glo viability, 72 h; at 44.8 µM (top of the series) unless noted. In outline:
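Cells exposed to NPC (8-point) and MIPE (11-point) compound dilutions for 72 hr at 37 degree celsius; viability read by CellTiter-Glo luminescence, normalized to no-cell and DMSO in-plate controls.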

A further assay has as its system C33A. Kind of assay: Primary qHTS to identify gynecologic anti-cancer compounds using libraries of approved drugs and bioactive compounds (AID 1345084). Note: % is set by controls: 0 for no effect and ±100 for the full control effect; nearly all actives have a fitted effect of over 55% in size. The following applies: Gynecologic cancer cell panel viability, ATPlite luminescence, 48 h; series mostly up to 57.5 µM. In outline: (§2)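 Luminescence from the ATPlite ATP-monitoring reagent indicates viable cell number; lower signal means cytotoxicity. Cells received compound 16 h after seeding and were exposed for 48 h across five concentrations.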
(qHTS replaces the single test concentration by a dilution series.)

The next assay relates to CAOV3. The description is as above. Particulars: Gynecologic cancer cell panel viability, ATPlite luminescence, 48 h; series mostly up to 57.5 µM. In outline:
as §2

The subject of another assay is CASKI. The description is as above. Particulars: Gynecologic cancer cell panel viability, ATPlite luminescence, 48 h; series mostly up to 57.5 µM. In outline: as §2
For a further assay, the system named is Es-2. The description is as above. Particulars: Gynecologic cancer cell panel viability, ATPlite luminescence, 48 h; series mostly up to 57.5 µM. In outline:
as §2

The next assay deals with HeLa. Described as above. Particulars: Gynecologic cancer cell panel viability, ATPlite luminescence, 48 h; series mostly up to 57.5 µM. In outline: as §2
Another assay relates to Hek293T. The assay is described as above. Particulars: Gynecologic cancer cell panel viability, ATPlite luminescence, 48 h, control line for the selectivity index; series mostly up to 57.5 µM. In outline:
as §2

Another assay concerns JEG-3. The assay is described as above. Particulars: Gynecologic cancer cell panel viability, ATPlite luminescence, 48 h; series mostly up to 57.5 µM. In outline: as §2
In the next assay the test system is OV90. The description is as above. Particulars: Gynecologic cancer cell panel viability, ATPlite luminescence, 48 h; series mostly up to 57.5 µM. Put shortly:
as §2

Each structure is given as a SMILES string. Inconclusive results are not listed. A number with no mark means an inactive call. Activity calls are given as the source filed them. Calls come from the whole dose curve; as a rule, active = well fitted curve in the direction sought with a large enough effect; inconclusive = small, poorly fitted or top-dose-only effect, or another doubt; inactive = no such curve, though single readings can be large; an effect the other way counts as inactive or inconclusive.

For `COC(=O)C1=CO[C@@H](O[C@@H]2O[C@H](CO)[C@@H](O)[C@H](O)[C@H]2O)[C@@H]2[C@@H](C(=O)O)CC[C@H]12`, the max response in the assay with CRL-7250 is -20%; with HEK293, -0.168%; in the assay on KB-3-1 it was 3.46%; in the assay with NIH3T3, 0.607%. Moreover, the call in the assay with HaCat [1] and in the assay on CASKI was inactive. In the assay with HACAT [2], the outcome was “inactive [at 17.4 µM]”. In addition, the Potency result in the assay with C33A, with CAOV3, with Es-2, in the assay with HeLa, in the assay on Hek293T and with JEG-3 was “inactive” throughout. Moreover, the Potency result in the assay on OV90 was “inactive”.
Consider `NC1Nc2ccccc2C1(N)CC1NC(=O)C(Cc2ccccc2)NC(=O)C(Cc2ccccc2)NC1=O` (stereo not drawn), for which the max response with CRL-7250 was -1.59%; with HEK293, -40.7%; in the assay on KB-3-1, 2.51%; in the assay on NIH3T3 it was 1.33%. Moreover, the outcome in the assay on HaCat [1] and with CASKI was inactive. Besides, the outcome with HACAT [2] was “inactive [at 17.4 µM]”. The Potency entry with C33A, with CAOV3, in the assay with Es-2, in the assay on HeLa, in the assay with Hek293T and in the assay with JEG-3 was “inactive” throughout. Further, the Potency entry in the assay on OV90 was “inactive”.
For `Cc1cn(C[C@H](N)C(=O)O)c(=O)n(Cc2ccsc2C(=O)O)c1=O`, the max response with CRL-7250 is -3.54%; in the assay with HEK293 it was -7.52%; in the assay with NIH3T3, 4.32%. The call with HaCat [1], in the assay with KB-3-1, in the assay with HACAT [2] and with CASKI was inactive. Moreover, the Potency entry with C33A, with CAOV3, with Es-2, with HeLa, in the assay with Hek293T and in the assay with JEG-3 was “inactive” each time. Also, the Potency result with OV90 is “inactive”.
Consider `COC(=O)C1=COC(O[C@@H]2O[C@H](CO)[C@@H](O)[C@H](O)[C@H]2O)[C@@H]2[C@@](C)(O)[C@@H](OC(=O)/C=C/c3ccccc3)C[C@]12O` (stereo partly drawn), for which the max response with CRL-7250 was 1.9%; with HEK293, -1.35%; in the assay on NIH3T3 it was 4.01%. Besides, the outcome with HaCat [1], with KB-3-1 and in the assay on CASKI was inactive. In the assay on HACAT [2], the outcome is “inactive [at 17.4 µM]”. For the same compound, the Potency result with C33A, with CAOV3, in the assay with Es-2, in the assay on HeLa, in the assay with Hek293T and in the assay with JEG-3 was “inactive” throughout. For the same compound, the Potency entry in the assay with OV90 was “inactive”.
Turning to `COc1ccccc1N1CCN(CCCCNC(=O)c2ccc(-c3cscn3)cc2)CC1`, the max response with CRL-7250 was -3.11%; in the assay on KB-3-1 it was -12.5%; in the assay on NIH3T3 it was 1.48%. Besides, the Potency in the assay on HEK293 is 20.6 µM (active). Besides, the outcome in the assay with HaCat [1], in the assay with HACAT [2] and in the assay on CASKI was inactive. Further, the Potency entry with C33A, with CAOV3, with Es-2, with HeLa, in the assay with Hek293T and in the assay with JEG-3 was “inactive” in each case. Moreover, in the assay on OV90, the Potency entry was “inactive”.
Turning to `CC12CC34CC(O)C5C(CO)(CO)CC(=O)CC5(C)C3CC1C2C4` (stereo not drawn), the max response in the assay on CRL-7250 is -4.91%; in the assay with HEK293 it was -0.711%; with KB-3-1 it was 0.93%; in the assay on NIH3T3, 2.14%. In addition, the compound was classed as inactive in the assay with HaCat [1], with HACAT [2] and in the assay on CASKI. In addition, the Potency entry with C33A, with CAOV3, in the assay on Es-2, in the assay on HeLa, in the assay on Hek293T and in the assay on JEG-3 was “inactive” throughout. Further, in the assay with OV90, the Potency entry is “inactive”.
Consider `C[C@@H]1CCC2C(C)(C)[C@H](O)[C@H](O)C[C@]2(C)[C@@]12Cc1c(O)cc3c(c1O2)CN(CCCC(=O)O)C3=O` (stereo partly drawn), for which the max response in the assay with CRL-7250 is -7.06%; in the assay on HEK293, -1.57%; in the assay with KB-3-1 it was 3.58%; in the assay on NIH3T3 it was 4.1%. Further, the compound was called inactive in the assay with HaCat [1] and in the assay with CASKI. Besides, in the assay on HACAT [2], the outcome is “inactive [at 17.4 µM]”. The Potency result in the assay with C33A, with CAOV3, in the assay with Es-2, in the assay on HeLa, in the assay on Hek293T and with JEG-3 was “inactive” in each case. In the assay with OV90, the Potency entry was “inactive”.
For the compound `CC(=O)O[C@@H]1[C@@H](O)[C@H](C)O[C@@H](O[C@H]2[C@@H]3C=CO[C@@H](O[C@@H]4O[C@H](CO)[C@@H](O)[C@H](O)[C@H]4OC(C)=O)[C@@H]3[C@@]3(CO)O[C@@H]23)[C@@H]1OC(=O)/C=C/c1ccc(O)cc1`, the figures for the max response with CRL-7250 and with HEK293 were 0.704% and 2.14%, respectively. The call in the assay on HaCat [1], in the assay on KB-3-1, in the assay with NIH3T3 and in the assay on CASKI was inactive. The outcome with HACAT [2] was “inactive [at 17.4 µM]”. Moreover, the Potency entry in the assay with C33A, in the assay with CAOV3, in the assay with Es-2, in the assay with HeLa, in the assay with Hek293T and in the assay on JEG-3 was “inactive” in each case. Further, in the assay on OV90, the Potency entry was “inactive”.
Consider `CC(C)=CCC[C@](C)(O[C@@H]1O[C@H](CO[C@@H]2O[C@@H](CO)[C@H](O)[C@H]2O[C@@H]2OC[C@@H](O)[C@H](O)[C@H]2O)[C@@H](O)[C@H](O)[C@H]1O)[C@H]1CC[C@]2(C)[C@@H]1[C@H](O)CC1[C@@]3(C)CC[C@H](O[C@@H]4O[C@H](CO)[C@@H](O)[C@H](O)[C@H]4O[C@@H]4O[C@H](CO)[C@@H](O)[C@H](O)[C@H]4O)C(C)(C)C3CC[C@]12C` (stereo partly drawn), for which the max response was 4.19% in the assay with CRL-7250, -1.64% with HEK293, 8.39% in the assay on KB-3-1 and 4.58% in the assay on NIH3T3. Also, in the assay with HaCat [1], the compound was called inactive. Further, the outcome in the assay with HACAT [2] was “inactive [at 9.27 µM]”. The activity change, negative = cytotoxicity in the assay with C33A is 7.16% [at 6.55 µM]; with CAOV3 it was 9.01% [at 6.55 µM]; in the assay on CASKI, 10.9% [at 6.55 µM]; with Es-2 it was 4.94% [at 6.55 µM]; with HeLa it was -1.43% [at 6.55 µM]; with Hek293T it was 2.28% [at 6.55 µM]. In addition, the activity change, negative = cytotoxicity in the assay on JEG-3 is 5.39% [at 6.55 µM]; with OV90, -2.38% [at 6.55 µM].
For `CC(=O)OC(C)C(C)(O)C(=O)O[C@@H]1CC[C@]2(C)CC(=O)C(=C(C)C)C[C@H]2[C@]1(C)OC(C)=O` (stereo partly drawn), the max response in the assay with CRL-7250 is -0.377%; with HEK293, 0.4%; in the assay with KB-3-1, 6.09%; in the assay on NIH3T3, -1.04%. The compound was classed as inactive with HaCat [1] and in the assay on CASKI. In addition, the outcome with HACAT [2] was “inactive [at 17.4 µM]”. The Potency entry in the assay on C33A, with CAOV3, in the assay with Es-2, in the assay with HeLa, with Hek293T and in the assay with JEG-3 was “inactive” in each case. Besides, the Potency entry in the assay on OV90 was “inactive”.
With `CCOC(=O)C1=C(N)Oc2ccc(Cl)cc2C1C(C#N)C(=O)OCC` (stereo not drawn), the max response is 2.77% with CRL-7250, 1.25% with HEK293 and -2.7% with NIH3T3. The result in the assay with HaCat [1], in the assay with KB-3-1, in the assay on HACAT [2] and with CASKI was inactive. The Potency entry in the assay on C33A, in the assay with CAOV3, in the assay on Es-2, in the assay on HeLa, in the assay on Hek293T and with JEG-3 was “inactive” in each case. In the assay on OV90, the Potency result is “inactive”.
Consider `CC(C)=CCc1c(O)cc2oc3cc(C)cc(O)c3c2c1C`, for which the max response was 2.07% with CRL-7250, -2.32% in the assay with HEK293, -6.44% in the assay with KB-3-1 and 3.67% in the assay with NIH3T3. Further, the result with HaCat [1], in the assay with HACAT [2] and in the assay with CASKI was inactive. The Potency result in the assay with C33A, in the assay on CAOV3, in the assay with Es-2, with HeLa, in the assay with Hek293T and with JEG-3 was “inactive” throughout. Further, in the assay with OV90, the Potency result is “inactive”.
